Laboratory results published in PubChem BioAssay (EPA / NIEHS).
Active and inactive are the calls of the source. The calls were made as follows: active = hit-call score of the fitted dose curve at least 0.9, where 1 is the maximum; inactive = score below 0.9.

These compounds were tested on Cyclin D2 (CCND2), CCND2 (gene 894) (assay: LTEA_HepaRG_CCND2: Life Technologies and Expression Analysis (LTEA) Assay for Cyclin D2 (CCND2) using HepaRG (AID 2283449;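 also: CCND2 transcript measured by TaqMan qRT-PCR and normalised to three housekeeping genes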)). Details: mRNA level, 48 h; actives raise or lower the signal.
Protocol: LTEA_HepaRG is a cell based, multiplexed-readout assay that uses HepaRG, a human liver cell line, with measurements taken at 48 hours after chemical dosing on a 96-well plate.LTEA_HepaRG_CCND2 is one of 102 assay component(s) measured in the LTEA HepaRG cell culture assay. It is a marker of Cell proliferation, survival, death.Data from the assay component LTEA_HepaRG_CCND2 was analyzed into 1 endpoint. This assay endpoint, LTEA_HepaRG_CCND2, was analyzed with bidirectional fitting relative to DMSO as the negative control and baseline of activity. Using a type of inducible reporter, measures of mRNA induction for gain or loss-of-signal activity can be used to understand regulation of transcription factor activity. To generalize the intended target to other relatable targets, this assay endpoint is annotated to the cell cycle intended target family, where the subfamily is Cell proliferation, survival, death.
A total of 1060 chemcials from the ToxCast library were tested in eight-point concentration-response experiments. Cell culture and cytotoxicity assays were conducted at Thermo Fisher Scientific's Custom Services facility (Madison, WI). A single lot of human HepaRG cells (Thermo Fisher Scientific, Frederick, MD) was used for the cell culture experiments. 96-well format collagen type I coated plates of human HepaRG cells were prepared using established methods. Briefly, cryopreserved HepaRG cells were thawed, plated at a density of approximately 100,000 cells/well in HepaRG Thaw, Plate, and General Purpose media (HPRG770, Thermo Fisher Scientific), and incubated for 48 hours. 0.5% DMSO was selected as vehicle control to balance the requisite need of DMSO in HepaRG cultures to maintain differentiation (for example, baseline metabolism, proportions of hepatocytes vs. cholangiocytes), while enabling further hepatic receptor pathway activation (for example, PXR and CAR) in response to chemical exposure. 48 hours after plating, the culture medium was replaced with HepaRG Serum-Free Incudtion Media. Cells were exposed to each test chemical in duplicate and maintained in CO2 incubators for another 48 hours. Chemical plates were thawed to room temperature and 200x concentrations of treatment groups were prepared. 8-point conentration-reponse curves were made with the highest exposure at 100 uM, followed by half-log dilutions, all in 0.5% DMSO. Each test plate contained variouse controls, induction positive controls (1mM phenobarbital), cytotoxicity positive controls ([…] aflatoxin B1), vehicle controls (0.5% DMSO), and total lysis controls (0.5% DMSO). Cell morphology images were taken using an Essen IncuCyte FLR automated microscope, with six 96-well plates imaged in about 24 minutes. Images were captured and exported and JPEG files. Spent culture media was transfered to black-well plates for the LDH assay, and remaining media was sorted at -80 C for later use. Cells were treated with RLT buffer and frozen until shipped for gene expression analysis. Total RNA was isolated from the cell suspension in 75 uL of Buffer RLT (Qiagen, Germantown, MD 20874) by Quintiles/Expression Analysis (Durham, NC) using a custom isolation procedure. Total RNA from each plate well was transferred to a preamplification plate. Fluidigm's 96.96 Dynamic ArrayTM (Fluidigm, Amsterdam, the Netherlands) technology was used for gene expression analyses by quantitative reverse transcription polymerase chain reaction (qRT-PCR, performed by Quintiles/Expression Analysis, Durham, NC)89. Standard TaqManTM Assays (Applied Biosystems/ThermoFisher Scientific, Foster City, CA) were used to assess the expression of 93 genes selected based on their selectivity and sensitivity to important hepatic receptors known to be modulated by environmental chemicals; importance in human hepatocyte functionality; and hepatotoxicity. […]

outcome, inactive:
CCOC(=O)O[C@H](C)OC(=O)c1ccc2c(c1)cc(C(=O)NC1CCN(C(C)C)CC1)n2Cc1cc(-c2ccc(Cl)s2)on1, O=c1c(-c2ccc(O)cc2)coc2cc(O)cc(O)c12, c1ccc2ccccc2c1, Cc1ncc(CO)c(CO)c1O, CCCCCCCC[Si](OCC)(OCC)OCC, CCCCCCCCN(C)CCCCCCCC, O=C1c2ccccc2C(=O)N1CCc1noc(-c2ccc(CN3CCCCCC3)s2)n1, CCCOC(=O)c1cc(O)c(O)c(O)c1, CCCCCCCCOC(=O)c1cc(O)c(O)c(O)c1, Cc1cc(F)ccc1-c1cc(N2CC[C@@H](O)[C@H]2CO)ncc1N(C)C(=O)C(C)(C)c1cc(C(F)(F)F)cc(C(F)(F)F)c1, NCc1cccc(C2CCN(C(=O)c3ccc(C#Cc4ccccc4F)o3)CC2)c1, CN(C[C@@H](CC[N+]12CCC(C3CCCCC3)(CC1)CC2)c1ccc(Cl)c(Cl)c1)C(=O)c1cc(C(F)(F)F)cc(C(F)(F)F)c1, NC(=O)c1nc(-c2cccc(-c3cc(F)ccc3OCC(F)(F)C(F)(F)F)c2)n[nH]1, CCCCCCCCCC(=O)O, Cc1cc2c(cc1C(F)(F)F)N(C(=O)Nc1ccc(Oc3cccnc3C)nc1)CC2, CC(C)(C)c1csc(-c2cc3cc(OCc4ccccc4CC(=O)O)ccc3o2)n1, COc1cc(C(=O)NC2CCN(C)CC2)ccc1Nc1ncc2c(n1)N(C1CCCC1)CC(F)(F)C(=O)N2C, Cc1c2ccccc2c(C)c2c1ccc1ccccc12, O=C(O)Cn1c(=O)n(Cc2ccc(Br)cc2F)c(=O)c2ccc(Cl)cc21, O=CCCCC=O, c1ccc(C[n+]2cccc3ccccc32)cc1, CCCCCc1ccc(N)cc1, CCN(Cc1cccc(S(=O)(=O)O)c1)c1ccc(C(=C2C=CC(=[N+](CC)Cc3cccc(S(=O)(=O)O)c3)C=C2)c2ccccc2S(=O)(=O)[O-])cc1, CC1=CC(=O)/C(=C(/C)O)C(=O)O1, O=c1ccc2ccccc2o1, OC12N=C(c3ccccc3)SC1Cc1cc(Cl)ccc12 (stereo not given), COc1cccc([C@H](O)C2CCN(CCc3ccc(F)cc3)CC2)c1OC, Clc1cc(Cl)c2c(c1)N=C1CCCCCN1C2, O=C(O)c1ccccc1C(=O)OCc1ccccc1, Cc1occc1C(=O)Nc1ccc(C(=O)N2CCC(F)(F)/C(=C\C(=O)N3CCC(N4CCCCC4)CC3)c3ccccc32)cc1, CN(C)c1ccc(C(=C2C=CC(=[N+](C)C)C=C2)c2ccc(N(C)C)cc2)cc1, CCCCCCCCCCCC[N+](C)(C)C, OCCO, CN1C(=O)N(c2ccccc2Br)Cc2cnc(Nc3ccc4c(c3)OCC(CO)O4)nc21 (stereo not given), CC[C@@H]1C[C@H](N(Cc2cc(C(F)(F)F)cc(C(F)(F)F)c2)C(C)=O)c2cc(C(F)(F)F)ccc2N1C(=O)OC(C)C, CCCCCCCCCCCO, CN(C)C(=O)C1(N2CCCCC2)CCN(CC[C@@]2(c3ccc(Cl)c(Cl)c3)CN(C(=O)c3ccccc3)CCO2)CC1, Oc1ccccc1, CCO[Si](CCCNC(N)=O)(OCC)OCC, CC(C)(C)c1cc(/C=C2\SC(N)=NC2=O)cc(C(C)(C)C)c1O
